57 molecules from the supplement of paper PMC7724964 can be followed below.

The chains are these.
T1: WDR74 1-387 WD40 (domain begin residue: 1, domain end residue: 387), Q6RFH5
T1 chain: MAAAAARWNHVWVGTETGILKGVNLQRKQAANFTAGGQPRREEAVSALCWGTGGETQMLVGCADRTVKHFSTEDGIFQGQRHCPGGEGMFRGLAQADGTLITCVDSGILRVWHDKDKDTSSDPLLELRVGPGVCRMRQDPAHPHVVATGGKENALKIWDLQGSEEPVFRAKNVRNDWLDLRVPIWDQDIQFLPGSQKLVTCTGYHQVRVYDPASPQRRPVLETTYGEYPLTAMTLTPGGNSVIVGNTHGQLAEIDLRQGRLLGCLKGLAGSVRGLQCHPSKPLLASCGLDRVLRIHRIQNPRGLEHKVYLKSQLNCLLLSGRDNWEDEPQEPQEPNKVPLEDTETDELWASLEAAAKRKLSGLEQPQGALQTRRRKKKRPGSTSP

T2: YWHAH 2-246 14-3-3 (domain begin residue: 2, domain end residue: 246), Q04917
T2 chain: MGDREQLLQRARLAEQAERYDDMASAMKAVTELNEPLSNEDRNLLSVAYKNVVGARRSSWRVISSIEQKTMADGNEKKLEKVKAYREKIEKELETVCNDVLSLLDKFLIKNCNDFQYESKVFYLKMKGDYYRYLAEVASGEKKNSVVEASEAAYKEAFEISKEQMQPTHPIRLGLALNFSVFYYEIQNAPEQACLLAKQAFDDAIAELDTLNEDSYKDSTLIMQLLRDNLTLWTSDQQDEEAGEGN

T3: YWHAE 1-255 14-3-3 (domain begin residue: 1, domain end residue: 255), P62258
T3 chain: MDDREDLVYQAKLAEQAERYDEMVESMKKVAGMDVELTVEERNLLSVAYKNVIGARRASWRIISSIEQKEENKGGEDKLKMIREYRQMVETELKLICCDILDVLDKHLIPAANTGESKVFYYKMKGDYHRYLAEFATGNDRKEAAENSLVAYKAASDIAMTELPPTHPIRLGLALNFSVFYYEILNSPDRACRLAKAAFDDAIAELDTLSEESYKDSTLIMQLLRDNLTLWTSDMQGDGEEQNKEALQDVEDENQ

T4: YWHAB 1-246 14-3-3 (domain begin residue: 1, domain end residue: 246), P31946
T4 chain: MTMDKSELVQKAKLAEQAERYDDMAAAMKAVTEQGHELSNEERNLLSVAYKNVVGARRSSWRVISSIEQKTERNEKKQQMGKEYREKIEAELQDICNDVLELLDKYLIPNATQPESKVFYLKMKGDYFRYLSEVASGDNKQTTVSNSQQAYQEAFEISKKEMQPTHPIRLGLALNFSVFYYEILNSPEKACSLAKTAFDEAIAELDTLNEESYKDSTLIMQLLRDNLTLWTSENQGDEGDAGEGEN

T5: YWHAZ 1-245 14-3-3 (domain begin residue: 1, domain end residue: 245), P63104
T5 chain: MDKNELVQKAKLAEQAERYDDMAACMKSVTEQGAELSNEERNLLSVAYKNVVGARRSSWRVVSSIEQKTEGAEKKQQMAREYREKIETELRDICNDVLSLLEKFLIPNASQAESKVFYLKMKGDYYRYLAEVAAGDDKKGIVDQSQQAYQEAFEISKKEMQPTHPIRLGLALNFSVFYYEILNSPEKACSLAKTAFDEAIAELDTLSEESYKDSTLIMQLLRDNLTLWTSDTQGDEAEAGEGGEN

T6: YWHAG 1-247 14-3-3 (domain begin residue: 1, domain end residue: 247), P61981
T6 chain: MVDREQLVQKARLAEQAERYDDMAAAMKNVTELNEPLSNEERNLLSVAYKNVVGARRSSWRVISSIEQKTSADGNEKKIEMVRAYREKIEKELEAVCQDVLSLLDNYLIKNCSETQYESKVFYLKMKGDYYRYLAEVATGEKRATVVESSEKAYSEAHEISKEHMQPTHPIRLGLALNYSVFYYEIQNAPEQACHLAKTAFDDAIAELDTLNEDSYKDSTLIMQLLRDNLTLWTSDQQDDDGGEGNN

T7: ZGPAT 120-268 zf-CCCH+TUDOR (domain begin residue: 120, domain end residue: 268), Q8N5A5
T7 chain: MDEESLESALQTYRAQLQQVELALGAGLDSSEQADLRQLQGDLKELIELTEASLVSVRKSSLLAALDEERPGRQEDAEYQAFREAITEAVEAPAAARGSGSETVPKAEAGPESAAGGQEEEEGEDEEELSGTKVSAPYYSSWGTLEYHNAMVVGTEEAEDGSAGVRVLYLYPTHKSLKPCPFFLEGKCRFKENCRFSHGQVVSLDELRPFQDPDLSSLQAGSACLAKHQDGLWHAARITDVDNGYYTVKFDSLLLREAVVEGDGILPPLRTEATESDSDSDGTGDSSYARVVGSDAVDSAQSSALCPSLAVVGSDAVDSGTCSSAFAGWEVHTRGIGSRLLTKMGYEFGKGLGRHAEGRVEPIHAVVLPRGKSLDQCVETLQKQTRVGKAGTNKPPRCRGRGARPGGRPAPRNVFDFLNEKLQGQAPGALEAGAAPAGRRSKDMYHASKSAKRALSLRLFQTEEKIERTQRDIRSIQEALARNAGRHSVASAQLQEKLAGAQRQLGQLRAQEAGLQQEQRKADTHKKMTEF

The first test deals with T1, WDR74 1-387 WD40 (domain begin residue: …. The test is described as follows: phage ELISA signal ratio (GST-PRM binding over GST background); higher = stronger binding of peptide-phage to the PRM. An outline of the steps: (§1)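 Approximately 48 individual clones from selection rounds 4 and 5 were tested by phage ELISA, and those scoring positive were sequenced. They came from five rounds of selecting an M13 phage library of randomized, cysteine-free, glycine-flanked hexadecapeptides on the gene-8 major coat protein against human peptide recognition domains fused to the C-terminus of glutathione S-transferase (GST) in 96-well plates. Each figure in the table is the ELISA signal on the GST-domain fusion relative to the signal on GST alone.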
A general note: An ELISA detects its analyte on a solid surface through an enzyme-linked reagent.
For the molecule DMWAMWHEWVEQEPQD, the “phage ELISA signal ratio” value is 2.88.

Regarding QIWSLWVEGMMYQPDN, the “phage ELISA signal ratio” value was found to be 2.75.

For PALSDVWDSIPLEFAW, the “phage ELISA signal ratio” value came out at 6.43.

Regarding DMWSQWEEWNAVMPWE, the “phage ELISA signal ratio” value is 9.73.

As for DFMSDMFLQQLDTVGL, the “phage ELISA signal ratio” value amounted to 7.8.

As for DWFSSIIEAERQPVAD, the “phage ELISA signal ratio” value is 5.4.

In the case of WEAIWDDMLTVQMPMA, the “phage ELISA signal ratio” value stood at 5.

FDSYWEAAFDQLQMAE: the “phage ELISA signal ratio” value stood at 7.17.

Consider WHWPELQDLMSIGMDE, for which the “phage ELISA signal ratio” value came out at 2.99.

In another test the target is T2, YWHAH 2-246 14-3-3 (domain begin …. The test is described as above. An outline of the steps:
as §1
Regarding GDVSNLSEAMELWRSW, the “phage ELISA signal ratio” value was 17.6.

Take VEYLDLANFDPMAGKW: the “phage ELISA signal ratio” value was found to be 26.2.

As for SLEWLDLAQWTDPHQR, the “phage ELISA signal ratio” value was 19.8.

MDWLDLAGQESLFPLW: the “phage ELISA signal ratio” value is 17.1.

For LEWLDLAQWHGGENSR, the “phage ELISA signal ratio” value was determined as 21.

With GLHQLDWLDLADIYPK, the “phage ELISA signal ratio” value was determined as 18.7.

For a further test, the target named is WDR5 20-334 WD40 (domain begin residue: 20, domain end residue: 334), P61964. The test is described as above. An outline of the steps:
as §1
On to QRTMAWKSEDHLMPQS, for which the “phage ELISA signal ratio” value is 14.9.

Take RTDPEQYQRTMMVPRG: the “phage ELISA signal ratio” value was found to be 12.1.

Turning to PEQERINRKTYQMVSR, the “phage ELISA signal ratio” value was 13.

Take RWEPHAWQADQVEATK: the “phage ELISA signal ratio” value is 14.

In the case of RTEPYVHQQPTPQAPA, the “phage ELISA signal ratio” value was 12.4.

As for VPSLVMPQDQPVMVSR, the “phage ELISA signal ratio” value was 12.8.

Regarding ETQDPPEVRQYTMVSR, the “phage ELISA signal ratio” value turned out to be 13.8.

Take QQVFQDHSNHQMMISR: the “phage ELISA signal ratio” value amounted to 14.

For AARTHAQEYHKGIMAS, the “phage ELISA signal ratio” value came to 21.6.

Turning to GRWVPVQDVPRFEIED, the “phage ELISA signal ratio” value turned out to be 19.

Take EYHPRWGYIMAQASDS: the “phage ELISA signal ratio” value came to 11.

With NARTDAWWSQQSLQQH, the “phage ELISA signal ratio” value was 9.86.

With SARTGYDNYLKPSSQQ, the “phage ELISA signal ratio” value is 22.

AARTQWYLAAVAEQAP: the “phage ELISA signal ratio” value was found to be 12.9.

In the case of QRTMAWKSENHLMPHS, the “phage ELISA signal ratio” value came to 16.4.

PRYKPHNRTEPVPLMA: the “phage ELISA signal ratio” value amounted to 18.7.

On to RTEYLNWQEHRTVSKE, for which the “phage ELISA signal ratio” value is 11.

As for GAARTQGVEWHSQHSH, the “phage ELISA signal ratio” value amounted to 14.9.

In the case of KKPVPMRWEHTYTETM, the “phage ELISA signal ratio” value was 20.2.

Take SARTSHWVPMEWNHLQ: the “phage ELISA signal ratio” value is 14.

FELAGRWEPLMMYEWV: the “phage ELISA signal ratio” value came out at 12.8.

Turning to IKETAHMDERPKMISR, the “phage ELISA signal ratio” value turned out to be 15.8.

In the case of GRWVPWDQNVTTSDES, the “phage ELISA signal ratio” value was found to be 23.4.

With RTEPYQWMKAAGFPTS, the “phage ELISA signal ratio” value was found to be 9.24.

For ARTWYMHQQEAMADQK, the “phage ELISA signal ratio” value was 26.3.

Turning to SARSEPYPSTNFTWTH, the “phage ELISA signal ratio” value came to 25.7.

On to VEFWWSDTSARTLPFK, for which the “phage ELISA signal ratio” value amounted to 9.42.

The target in another test is T3, YWHAE 1-255 14-3-3 (domain begin …. Described as above. An outline of the steps:
as §1
For the molecule EWSVWDHVPRDWQTVG, the “phage ELISA signal ratio” value was 17.7.

As to YMQNLDTQWMLWLQGP, the “phage ELISA signal ratio” value came out at 9.78.

A further test deals with T4, YWHAB 1-246 14-3-3 (domain begin …. The test is described as above. The procedure, abridged: as §1
In the case of HKMEPWYTDWHADFLM, the “phage ELISA signal ratio” value was determined as 9.61.

With QNIEFVWWHKEWLENQ, the “phage ELISA signal ratio” value worked out at 15.1.

Take RPAWMDSATWLMIQEW: the “phage ELISA signal ratio” value was 22.

As for HPPWWEPWHVEFLLQD, the “phage ELISA signal ratio” value came out at 22.7.

Regarding VWPMPQTWAEWQDLLA, the “phage ELISA signal ratio” value stood at 17.7.

Consider VVFSDYWVDWHVEYMG, for which the “phage ELISA signal ratio” value worked out at 11.9.

The next test concerns the target T5, YWHAZ 1-245 14-3-3 (domain begin …. The test is described as above. An outline of the steps:
as §1
In the case of QNIEFVWWHKEWLENQ, the “phage ELISA signal ratio” value came out at 6.38.

As for EHPHYWTPWHVDYMLR, the “phage ELISA signal ratio” value amounted to 4.41.

As for MPEYWVDWHMEYVQEM, the “phage ELISA signal ratio” value turned out to be 28.1.

As for VKSYYTTWHVQWLMDW, the “phage ELISA signal ratio” value came out at 6.31.

In another test the target is T6, YWHAG 1-247 14-3-3 (domain begin …. The test is described as above. The procedure, abridged: as §1
Regarding PQSLQEAMVVWQTWSG, the “phage ELISA signal ratio” value turned out to be 21.6.

For the molecule PSPQPWWTDWHAEWVN, the “phage ELISA signal ratio” value turned out to be 16.1.

Consider HQQGDDWVIAEIPPFR, for which the “phage ELISA signal ratio” value was 19.8.

Another test concerns the target T7, ZGPAT 120-268 zf-CCCH+TUDOR (domain …. The test is described as above. The procedure, abridged: as §1
Consider EPHMLYDMWREWVTAD, for which the “phage ELISA signal ratio” value amounted to 3.14.
